According to the supplement of paper PMC10646978:
± gives the standard deviation.

Columns and labels:
Conditions in all cases: modulator concentration 10 µM
[1] = test system: RAW-Dual (murine macrophage reporter line); assay: NF-kB reporter (SEAP) activity fold change vs agonist alone; higher = enhanced NF-kB activity
Summary of the method: (§1)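 Overnight stimulation with a PRR agonist followed pre-incubation for 1 hour at 37 °C with compound at 10 μM final. This was done in RAW-Dual murine macrophage reporter cells seeded at 50 000 per well in 384-well plates. NF-κB (SEAP, QUANTI-Blue absorbance at 620 nm) and IRF (Lucia luciferase, QUANTI-Luc luminescence) were read from the supernatant. Each reporter's fold change relative to the mean agonist-only control on the same plate was averaged over replicate plates.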

[2] = test system: RAW-Dual (murine macrophage reporter line); assay: IRF reporter (Lucia luciferase) activity fold change vs agonist alone; higher = enhanced IRF activity
Summary of the method: as §1

[3] = test system: RAW-Dual (murine macrophage reporter line); assay: viability score (confluency relative to resting cells, overnight) (fraction); higher = more viable, active = viable (0.7 or more)
Summary of the method: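 RAW-Dual macrophages in 384-well plates were exposed overnight to compound at 10 μM final. Confluency was imaged with IncuCyte, and two confluency masks were generated with IncuCyte software over all imaged wells. The viability score is confluency expressed relative to resting cells. Compounds were called viable if both masks exceeded 70% of resting cells.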

[4] = agonist: CpG ODN 1826 0.5 ug/mL

O=C(NCC1CN(c2ccc(N3CCOCC3=O)cc2)C(=O)O1)c1ccc(Cl)s1 (stereo unspecified)
NF-kB reporter [1, 4]: 1.36 ± 0.18
NF-kB reporter ([1]; agonist: LPS 0.1 ug/mL): 1.09 ± 0.41
NF-kB reporter ([1]; agonist: MPLA […]): 0.984 ± 0.063
IRF reporter ([2]; agonist: 3'3'-cGAMP 10 ug/mL): 0.898 ± 0.031
IRF reporter ([2]; agonist: LPS 0.1 ug/mL): 1.21 ± 0.43
IRF reporter ([2]; agonist: MPLA […]): 1.03 ± 0.08
viability score [3]: 1 (active)

CC(=O)Oc1ccc(C(=O)Nc2ccccc2Br)cc1
NF-kB reporter [1, 4]: 0.856 ± 0.068
NF-kB reporter ([1]; agonist: LPS 0.1 ug/mL): 1.01 ± 0.092
NF-kB reporter ([1]; agonist: MPLA […]): 0.877 ± 0.066
IRF reporter ([2]; agonist: 3'3'-cGAMP 10 ug/mL): 0.953 ± 0.049
IRF reporter ([2]; agonist: LPS 0.1 ug/mL): 1.08 ± 0.2
IRF reporter ([2]; agonist: MPLA […]): 0.904 ± 0.26
viability score [3]: 0.992 (active)

Cc1ccc(-c2nc(O)nc3ccccc23)cc1
NF-kB reporter [1, 4]: 1.28 ± 0.37
NF-kB reporter ([1]; agonist: LPS 0.1 ug/mL): 1.11 ± 0.086
NF-kB reporter ([1]; agonist: MPLA […]): 1.07 ± 0.086
IRF reporter ([2]; agonist: 3'3'-cGAMP 10 ug/mL): 0.786 ± 0.054
IRF reporter ([2]; agonist: LPS 0.1 ug/mL): 0.967 ± 0.14
IRF reporter ([2]; agonist: MPLA […]): 0.966 ± 0.11
viability score [3]: 0.931 (active)

Cl.Cl.OCCOCCN1CCN(C(c2ccccc2)c2ccc(Cl)cc2)CC1 (stereo unspecified)
NF-kB reporter [1, 4]: 1.21 ± 0.051
NF-kB reporter ([1]; agonist: LPS 0.1 ug/mL): 1.51 ± 0.12
NF-kB reporter ([1]; agonist: MPLA […]): 2.68 ± 0.22
IRF reporter ([2]; agonist: 3'3'-cGAMP 10 ug/mL): 0.726 ± 0.034
IRF reporter ([2]; agonist: LPS 0.1 ug/mL): 1.27 ± 0.25
IRF reporter ([2]; agonist: MPLA […]): 1.45 ± 0.37
viability score [3]: 0.965 (active)

COc1ccc2c(c1)c(CC(=O)OCC(=O)O)c(C)n2C(=O)c1ccc(Cl)cc1
NF-kB reporter [1, 4]: 0.844 ± 0.16
NF-kB reporter ([1]; agonist: LPS 0.1 ug/mL): 1.06 ± 0.33
NF-kB reporter ([1]; agonist: MPLA […]): 0.835 ± 0.053
IRF reporter ([2]; agonist: 3'3'-cGAMP 10 ug/mL): 0.938 ± 0.029
IRF reporter ([2]; agonist: LPS 0.1 ug/mL): 1.15 ± 0.25
IRF reporter ([2]; agonist: MPLA […]): 1.07 ± 0.11
viability score [3]: 0.985 (active)

CC(C)CCn1c(COc2ccccc2)nc2ccccc21
NF-kB reporter [1, 4]: 0.892 ± 0.067
NF-kB reporter ([1]; agonist: LPS 0.1 ug/mL): 1.02 ± 0.078
NF-kB reporter ([1]; agonist: MPLA […]): 0.995 ± 0.028
IRF reporter ([2]; agonist: 3'3'-cGAMP 10 ug/mL): 0.914 ± 0.033
IRF reporter ([2]; agonist: LPS 0.1 ug/mL): 1.04 ± 0.048
IRF reporter ([2]; agonist: MPLA […]): 1.09 ± 0.1
viability score [3]: 0.999 (active)

C=Cc1c(C)c2cc3nc(cc4[nH]c(cc5nc(cc1[nH]2)C(C)=C5CCC(=O)O)c(CCC(=O)OC)c4C)[C@@]1(C)C3=CC=C(C(=O)OC)C1C(=O)OC (stereo partly specified) [Prestw-1105]
NF-kB reporter [1, 4]: 0.611 ± 0.075
NF-kB reporter ([1]; agonist: LPS 0.1 ug/mL): 0.869 ± 0.069
NF-kB reporter ([1]; agonist: MPLA […]): 1.17 ± 0.16
IRF reporter ([2]; agonist: 3'3'-cGAMP 10 ug/mL): 0.131 ± 0.018
IRF reporter ([2]; agonist: LPS 0.1 ug/mL): 0.642 ± 0.13
IRF reporter ([2]; agonist: MPLA […]): 0.457 ± 0.16
viability score [3]: 0.669 (inactive)

CCOC(=O)C1=C(C)NC(C)=C(C(=O)OCC)C1c1ccco1
NF-kB reporter [1, 4]: 1.03 ± 0.09
NF-kB reporter ([1]; agonist: LPS 0.1 ug/mL): 1.01 ± 0.066
NF-kB reporter ([1]; agonist: MPLA […]): 1.14 ± 0.087
IRF reporter ([2]; agonist: 3'3'-cGAMP 10 ug/mL): 0.82 ± 0.16
IRF reporter ([2]; agonist: LPS 0.1 ug/mL): 0.999 ± 0.12
IRF reporter ([2]; agonist: MPLA […]): 0.888 ± 0.28
viability score [3]: 0.996 (active)

COC(=O)Nc1nc2cc(C(=O)c3ccccc3)ccc2[nH]1
NF-kB reporter [1, 4]: 1.96 ± 0.28
NF-kB reporter ([1]; agonist: LPS 0.1 ug/mL): 1.23 ± 0.23
NF-kB reporter ([1]; agonist: MPLA […]): 1.31 ± 0.13
IRF reporter ([2]; agonist: 3'3'-cGAMP 10 ug/mL): 0.093 ± 0.0033
IRF reporter ([2]; agonist: LPS 0.1 ug/mL): 1.04 ± 0.19
IRF reporter ([2]; agonist: MPLA […]): 1.6 ± 0.22
viability score [3]: 0.661 (inactive)

COc1cc2c(Oc3ccc(NC(=O)C4(C(=O)Nc5ccc(F)cc5)CC4)cc3F)ccnc2cc1OCCCN1CCOCC1
NF-kB reporter [1, 4]: 0.179 ± 0.0098
NF-kB reporter ([1]; agonist: LPS 0.1 ug/mL): 0.146 ± 0.013
NF-kB reporter ([1]; agonist: MPLA […]): 0.238 ± 0.011
IRF reporter ([2]; agonist: 3'3'-cGAMP 10 ug/mL): 0.0512 ± 0.015
IRF reporter ([2]; agonist: LPS 0.1 ug/mL): 0.0684 ± 0.0041
IRF reporter ([2]; agonist: MPLA […]): 0.138 ± 0.025
viability score [3]: 0.136 (inactive)

COc1ccc2nc(NCCCn3ccnc3)sc2c1
NF-kB reporter [1, 4]: 0.921 ± 0.07
NF-kB reporter ([1]; agonist: LPS 0.1 ug/mL): 1.02 ± 0.11
NF-kB reporter ([1]; agonist: MPLA […]): 1.04 ± 0.1
IRF reporter ([2]; agonist: 3'3'-cGAMP 10 ug/mL): 0.836 ± 0.034
IRF reporter ([2]; agonist: LPS 0.1 ug/mL): 1.15 ± 0.14
IRF reporter ([2]; agonist: MPLA […]): 1.25 ± 0.2
viability score [3]: 0.985 (active)

CC(Oc1ccccc1)C(=O)NC1CC(C)(C)NC(C)(C)C1 (stereo unspecified)
NF-kB reporter [1, 4]: 0.76 ± 0.059
NF-kB reporter ([1]; agonist: LPS 0.1 ug/mL): 0.966 ± 0.085
NF-kB reporter ([1]; agonist: MPLA […]): 1.06 ± 0.1
IRF reporter ([2]; agonist: 3'3'-cGAMP 10 ug/mL): 0.993 ± 0.045
IRF reporter ([2]; agonist: LPS 0.1 ug/mL): 1.26 ± 0.079
IRF reporter ([2]; agonist: MPLA […]): 1.35 ± 0.14
viability score [3]: 1.02 (active)

COC(=O)Nc1nc2ccc(S(=O)c3ccccc3)cc2[nH]1 (stereo unspecified)
NF-kB reporter [1, 4]: 1.1 ± 0.065
NF-kB reporter ([1]; agonist: LPS 0.1 ug/mL): 1.04 ± 0.11
NF-kB reporter ([1]; agonist: MPLA […]): 1.12 ± 0.059
IRF reporter ([2]; agonist: 3'3'-cGAMP 10 ug/mL): 0.279 ± 0.081
IRF reporter ([2]; agonist: LPS 0.1 ug/mL): 0.924 ± 0.11
IRF reporter ([2]; agonist: MPLA […]): 0.536 ± 0.18
viability score [3]: 1.01 (active)
